From PubChem BioAssay (NCI)
This is part of a sample that, as a whole, favours compounds with a hit. Of some 79,000 tested, about 15% had one in any assay. Unmarked numbers belong to inactive results. Calls of active or inactive are those of the source. Rule as the data show it: active = growth inhibition above about 70%; inactive = the rest.

Columns and labels:
[1] = NCI Yeast Anticancer Drug Screen. Data for the rad50 strain (AID 155);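 also: 0% = growth of vehicle-only cultures of the same strain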; conditions: S. cerevisiae rad50 strain growth inhibition; at 50.0 µM; stronger effect = higher value
Procedure, shortened: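 Relative growth inhibition (compound vs vehicle) was measured in yeast with a defined repair-gene alteration.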

[2] = NCI Yeast Anticancer Drug Screen. Data for the mec2-1 strain (AID 157); conditions: S. cerevisiae mec2-1 strain, at 50.0 µM, stronger effect = higher value
Procedure, shortened: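 Growth inhibition is read against vehicle-treated controls after compound exposure of the mec2-1 yeast strain, which is defective in DNA damage repair or cell cycle control.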

[3] = NCI Yeast Anticancer Drug Screen. Data for the sgs1 mgt1 strain (AID 161);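 also: 0% = growth of cultures given vehicle only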; conditions: S. cerevisiae sgs1 mgt1 strain, at 50.0 µM, stronger effect = higher value
Procedure, shortened: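 Yeast cells carrying a defined DNA-repair defect were exposed to test compounds. Growth inhibition was measured relative to vehicle-treated controls.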

[4] = NCI Yeast Anticancer Drug Screen. Data for the cln2 rad14 strain (AID 165);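 also: 0% = growth equal to vehicle treated cultures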; conditions: S. cerevisiae cln2 rad14 strain, at 50.0 µM, stronger effect = higher value
Procedure, shortened: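 Growth inhibition, relative to vehicle-treated controls, is the read-out. The test organism is a yeast strain with defined genetic alterations, cln2 rad14.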

[5] = NCI Yeast Anticancer Drug Screen. Data for the bub3 strain (AID 167); conditions: S. cerevisiae bub3 mutant strain, at 50.0 µM, stronger effect = higher value
Procedure, shortened: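 Screening used yeast with an engineered genetic alteration affecting cell cycle control. Compound-exposed cultures were compared with vehicle cultures, and reduced growth was taken as inhibition.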

[6] = NCI Yeast Anticancer Drug Screen. Data for the mlh1 rad18 strain (AID 175); conditions: S. cerevisiae mlh1 rad18 strain growth inhibition; at 50.0 µM; stronger effect = higher value
Procedure, shortened: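 Cells of a genetically altered yeast strain, deficient in DNA damage repair, were treated with compound. Their growth was then compared with that of vehicle-treated cultures to give inhibition.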

SMILES	growth inhibition [1] [%]	growth inhibition [2] [%]	growth inhibition [3] [%]	growth inhibition [4] [%]	growth inhibition [5] [%]	growth inhibition [6]
CC(=O)OCc1cc(Cl)c(OC(C)=O)c(COC(C)=O)c1	7.75	-10.2	8.8	20.1	-9.05	3.65%
O=C(COc1ccc(Cl)c(Cl)c1)NCc1ccc([N+](=O)[O-])cc1	0.35	28.2	20.9	-10.7	27.8	22.9%
Cc1cc(O)c(C(c2c(O)cc(C)c(Cl)c2C)C(Cl)(Cl)Cl)c(C)c1Cl	26.1	21.9	30.9	39.6	20.6	18.2%
CC1(C)C(CC(=O)O)CC1C(=O)O (stereo unspecified)	10.4	-0.7	-27.4	11.2	-34.6	-1.4%
S=C(Sc1nc2ccccc2[nH]1)Sc1nc2ccccc2[nH]1	16.9	-4.05	10.2	-34.9	8.95	24.6%
O=C1C=C(NCC(c2ccccc2)c2ccccc2)C(=O)c2ncccc21	33.2	24.8	43	34.9	40.9	77.8% (active)
CC(C)NNC(N)=O	-0.2	1.7	-0.8	-8.1	12.4	-5.65%
CC1=CC(c2ccccc2)(c2ccccc2)c2ccccc21	0.1	3	5	-19.1	1.7	-17.4%
CC(=O)Nc1ccc(OC(C)=O)cc1N	-8.9	-8.15	2.9	-8.95	2.95	1%
CC(Oc1ccc([N+](=O)[O-])cc1)c1ccccc1 (stereo unspecified)	-21.6	-0.55	-3.7	-37.1	-23.4	1.4%
CN(C)CCCNC=O	-30.2	-10.9	-26.2	-11.2	-0.45	23.6%
N=C1CCCC1C(=S)SCCC(N)=O (stereo unspecified)	-11.8	-30.2	-51.5	6.8	-30.8	6.15%
Cc1ccc(NC(=O)CCC(CC(=O)C(C)(C)C)=NNC(=O)C(=O)NN)cc1C	-25.8	-19.3	-19.4	-23.5	-7.4	-22.2%
C/C(CC(O)(C(F)(F)F)C(F)(F)F)=N\NC(N)=O	-38.5	-44.5	-22.5	-1.45	-5.35	-15.8%
Cc1nnc2c3nccnc3c(Cl)nn12	20.8	25	56.3	20.3	9	24.1%
COc1ccc2c(c1)C1Oc3ccccc3CC1(O)CO2 (stereo unspecified)	14.4	6.75	21.3	26.5	-6.3	51.5%
C=C1C(=O)OC2(CCCCC)CCCCC12 (stereo unspecified)	1.95	4.1	-11.2	-9.9	0.5	-10.5%
COc1cccc(C2ON=C(c3ccccc3)N2C23CC4CC(CC(C4)C2)C3)c1 (stereo unspecified)	8.5	-3.4	-34.2	-6.7	10.1	14.9%
COc1ccc(Cl)cc1NC(=O)c1cccc([N+](=O)[O-])c1O	-14.9	8.95	1.75	-8.55	8.65	-78.4%
CC(C)CCCC(C)CCCC(C)CCCC(C)CC(=O)O (stereo unspecified)	-9.35	-25.5	-16.9	43	-1.2	-23.3%
FC1(F)SC2CCCCCCCCCCC2C1(F)F (stereo unspecified)	-42.6	-15.3	-20.4	-18.7	29.1	2.05%

SMILES	growth inhibition [1] [%]	growth inhibition [2] [%]	growth inhibition [3] [%]	growth inhibition [4] [%]	growth inhibition [5] [%]	growth inhibition [6]
CC(C)(C)OC(=O)N/N=C(/N)Cc1ccccc1	-36.2	-3.65	-18.4	6.5	6.4	5.55%
c1ccc(-c2cc3nc4ccccc4nc3o2)cc1	-6.65	-10.6	-13	1.6	2.15	-4.4%
CCN1C(=O)CS/C1=N/NC(=O)C(O)(c1ccccc1)C1C=CC=CC1 (stereo unspecified)	-9.6	-21.1	2.6	10.3	0.25	4.75%
O=C(CCCC(=O)N/N=C/c1ccc(Cl)cc1)N/N=C\c1ccc(Cl)cc1	-27.4	-9.9	-9.9	-11.6	-1.65	-16.9%
CCCCCCCc1c(C)c2ccc(OC)cc2[nH]c1=O	-9.8	-29.1	-5.8	-5	-6.85	-5.15%
C/C(=C/c1ccccc1)C(F)F	3.9	-5.7	-13	-7.45	-11.6	8.75%
CC(C)CC1CC(=O)NC1C(=O)O (stereo unspecified)	-14.2	0.35	-13.2	-26.1	-0.85	-28.9%
COc1ccc(COc2ccc([N+](=O)[O-])cc2)cc1	-12.2	5	-4.45	-9	-13.9	-2.25%
CC(=O)c1cccc(NC(=O)OC2CCCC(C)C2)c1 (stereo unspecified)	29.8	60.7	59.6	19.4	54	43.1%
CC(=O)OCC1OC(n2c(C)c(N=Nc3ccc(Cl)cc3)c(C)c(C#N)c2=S)C(OC(C)=O)C(OC(C)=O)C1OC(C)=O (stereo unspecified)	4.65	-0.75	25.1	11.9	7.55	18.8%
COc1cc(OC)cc(N2CCC(c3c(N)nc(N)nc3Cl)CC2)c1	-4.1	10.1	-8.65	-2.25	15.2	-18.3%
COCC(O)CN1CCN(c2ccccc2OC)CC1 (stereo unspecified)	-16.5	-16.6	-7.3	-14.2	25.6	-13.2%
CCCCCCCCCCCCCCCCCC(=O)OCC(COC(C)=O)OC(C)=O (stereo unspecified)	-3.45	-5.05	-3.8	-46.1	-1.2	4.8%
CC(C)(CC(O)C#N)/[N+]([O-])=[N+](\[O-])C(C)(C)CC(O)C#N (stereo unspecified)	3.75	5.15	34.1	-4.15	13.2	-27.8%
CCC1=CC(C(O)CC(C)C)C(C)(Cc2ccc(CC)cn2)NC1c1ccccc1 (stereo unspecified)	24.9	14.8	40.2	11.9	54.1	50.3%
N#CCCN(C1=NN(C(=O)CC(=O)Nc2ccccc2)C(c2ccccc2)C1)c1ccccc1Cl (stereo unspecified)	-5.05	-3.9	-36	27.9	-1.15	-9.2%
CC1=CC(N)C2CC1C2(C)C (stereo unspecified)	-9.3	-17.1	-29.1	-37.6	-2.2	-1.65%
COc1ccc(C(=O)c2c(C(=O)O)ccc3ccccc23)cc1	9.55	2.25	11.3	-39.3	6.75	-21.5%
Cc1ccc(CCn2cnc3c(N(CCO)CCO)ncnc32)cc1	-8.45	23.8	-6.85	15.6	7.95	-9.6%
CCCCCCCCNCC(=O)O	-20	-21.6	-5.35	3.05	-13.1	-12.9%
